Reference: the supplement of paper PMC6555819

What was measured:
Assay in all cases: PBM binding z-score (relative to random genomic background probes); higher = stronger binding; sequences stand for … in GC…GCGATTGACAGCGTAGAATGAAGG
[1] = test system: FXR:RXRa (NR concentration 270 nM, RXRa partner concentration 90 nM)
Outline: (§1)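 The probes on custom Agilent 4×180K protein-binding microarrays were double-stranded, with 34-nt variable regions bearing direct-repeat seeds, single-nucleotide variants, half-site ablations and random human genomic background sequences. Incubation lasted 1 h with ligand-free nuclear receptor dimers in PBS pH 7.4, 2% milk, 0.02% Triton X-100, 1 mM DTT, 0.2 mg/mL BSA and 0.4 mg/ml salmon testes DNA. Antibodies against each partner (one per run) detected bound dimers, and fluorescence scans were regression-normalized. Binding z-scores take the random background probes as reference.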

[2] = test system: LXRa:RXRa (NR concentration 270 nM, RXRa partner concentration 90 nM)
Outline: as §1

[3] = test system: LXRa homodimer (NR concentration 270 nM)
Outline: as §1

[4] = test system: LXRb:RXRa (NR concentration 270 nM, RXRa partner concentration 90 nM)
Outline: as §1

[5] = test system: LXRb homodimer (NR concentration 270 nM)
Outline: as §1

[6] = test system: PPARa:RXRa (NR concentration 270 nM, RXRa partner concentration 90 nM)
Outline: as §1

[7] = test system: PPARg:RXRa (NR concentration 180 nM, RXRa partner concentration 90 nM)
Outline: as §1

[8] = test system: PPARg:RXRa 270nM:90nM, anti-RXR (NR concentration 270 nM, RXRa partner concentration 90 nM)
Outline: as §1

[9] = test system: PPARg:RXRa 30nM:10nM, anti-RXR (NR concentration 30 nM, RXRa partner concentration 10 nM)
Outline: as §1

[10] = test system: PPARg:RXRa 90nM:30nM, anti-RXR (NR concentration 90 nM, RXRa partner concentration 30 nM)
Outline: as §1

[11] = test system: PPARg:RXRa DBDmut IVT, anti-RXR (DBD mutation: RXRa K156A/R161A, NR concentration 270 nM, RXRa partner concentration 90 nM)
Outline: as §1

[12] = test system: PPARg:RXRa IVT, anti-PPARg (NR concentration 270 nM, RXRa partner concentration 90 nM)
Outline: as §1

[13] = test system: PPARg DBDmut:RXRa IVT, anti-PPARg (DBD mutation: PPARg1 K132A/R137A, NR concentration 270 nM, RXRa partner concentration 90 nM)
Outline: as §1

[14] = test system: PPARg DBDmut IVT, anti-PPARg (DBD mutation: PPARg1 K132A/R137A, NR concentration 270 nM)
Outline: as §1

[15] = test system: PPARg homodimer (NR concentration 180 nM)
Outline: as §1

[16] = test system: PXR:RXRa (NR concentration 270 nM, RXRa partner concentration 90 nM)
Outline: as §1

[17] = test system: PXR homodimer (NR concentration 270 nM)
Outline: as §1

[18] = test system: RARa:RXR (NR concentration 270 nM, RXRa partner concentration 90 nM)
Outline: as §1

[19] = test system: RARa homodimer (NR concentration 270 nM)
Outline: as §1

[20] = test system: RARb:RXRa (NR concentration 270 nM, RXRa partner concentration 90 nM)
Outline: as §1

Row | Sequence | PBM binding z-score [1] | PBM binding z-score [2] | PBM binding z-score [3] | PBM binding z-score [4] | PBM binding z-score [5] | PBM binding z-score [6] | PBM binding z-score [7] | PBM binding z-score [8] | PBM binding z-score [9] | PBM binding z-score [10] | PBM binding z-score [11] | PBM binding z-score [12] | PBM binding z-score [13] | PBM binding z-score [14] | PBM binding z-score [15] | PBM binding z-score [16] | PBM binding z-score [17] | PBM binding z-score [18] | PBM binding z-score [19] | PBM binding z-score [20]
1 | TCTTGTAGATCCATAGAGGTTAAGAAAGTGCGCT | 0.485 | 3.32 | -0.138 | 1.43 | 0.453 | 1.16 | -0.272 | 1.18 | 2.32 | 1.65 | 1.15 | 0.128 | 1.1 | 0.975 | 0.227 | 2.66 | 0.0814 | 1.35 | 0.858 | 0.837
2 | GATACCGGGTCAAGGCCAGAGTACGCGTATTGAT | 4.87 | 2.87 | -0.172 | 2.45 | -1.08 | 5.08 | 5.25 | 4.57 | 1.31 | 3.21 | 2.4 | 4.67 | 0.967 | 0.0234 | 0.895 | 2.62 | 0.124 | 2.97 | 0.054 | 3.9
3 | CCTACTGGGCCACGAAATGTCATTGATTCAGTGA | -0.161 | -0.0585 | -0.34 | -0.341 | -0.393 | 0.653 | 1.58 | 1.24 | -0.144 | 0.475 | 6.24 | 5.34 | 0.216 | -0.527 | 0.759 | -0.308 | -0.533 | 0.0426 | -0.591 | 0.57
4 | CCTAGTTGGTCAGGAGCTCACACACCGGATATGA | -0.0186 | -0.0451 | 0.119 | -0.266 | 0.143 | -0.0186 | 0.636 | 0.361 | -0.291 | -0.0665 | 0.512 | 0.377 | 0.181 | -0.1 | 0.317 | -0.386 | -0.151 | -0.201 | 0.575 | 0.469
5 | GCATAAAGGTAATACAAGGTGAAAGTCCGATTGT | 0.963 | 4.21 | 0.396 | 1.65 | -0.394 | 2.06 | 0.943 | 1.72 | 0.61 | 0.948 | 0.839 | 1.67 | 0.773 | 0.759 | 0.757 | 1.42 | -0.0245 | 1.99 | 0.262 | 1.11
6 | CCTAGTTCGTCAGGAGGTCACACACCGGATATGA | 3.66 | 4.1 | 2.37 | 3.64 | 1.22 | 4.28 | 2.29 | 3.03 | 1.04 | 2.19 | 1.04 | 2.38 | 0.424 | 0.947 | 5.39 | 5.2 | 2.66 | 5.34 | 2.32 | 3.76
7 | ACTAGTTGGTCAGCTGACGTCACACACAATTCGG | 0.0857 | 0.103 | -0.224 | 0.522 | 0.287 | 0.229 | 0.969 | -0.246 | -0.0374 | -0.0611 | 0.857 | 0.972 | 0.728 | 0.709 | 0.152 | 0.163 | -0.648 | 0.0415 | 0.251 | 0.952
8 | AGAACGGGGGCAATGAGTTGATAGCACGGGTGGC | 2.35 | 2.45 | 0.461 | 4.18 | 6.07 | 3.66 | 2.98 | 4.15 | 2.33 | 3.26 | 4.36 | 5.56 | 9.77 | 9.9 | 1.96 | 3.74 | 6.38 | 2.68 | 1.18 | 3.02
9 | GCTCGGTGGACAAGGTCAGAGCTTTGTCCGTAGA | 1.11 | 1.03 | -0.446 | 0.887 | -1.16 | 2.09 | 0.0962 | 1.14 | -0.712 | 0.499 | 0.124 | 0.413 | -1.69 | -0.301 | 0.136 | 1.68 | -0.455 | 2.25 | -0.966 | 2.68
10 | CCTAGCTGGTCAGGAGGTCACACACCGGATATGA | 3.53 | 3.73 | 1.44 | 3.21 | 0.171 | 4.14 | 2.84 | 3.59 | 1.08 | 2.74 | 0.695 | 2.85 | 0.353 | 0.266 | 3.15 | 4.2 | 0.691 | 4.65 | 0.568 | 3.67
11 | TTACCAAGGTGAGCTGAGGTCATTGATCCAACTC | 4.44 | 4.36 | 2.23 | 3.33 | -0.78 | 3.78 | 1.69 | 2.46 | 0.796 | 1.62 | 1.49 | 2.8 | -0.00582 | -0.0839 | 1.23 | 6.15 | 3.42 | 4.75 | 0.362 | 3.44
12 | ATCTCTAGGTAAAGATAGTTCAGTTAATGCAAAT | 0.733 | 4.33 | 1.07 | 1.39 | 0.619 | 0.689 | 0.743 | 0.482 | 0.448 | 0.659 | 2.3 | 1.96 | 0.842 | 0.769 | 1.02 | 1.26 | 0.841 | 0.925 | 1.28 | 0.672
13 | CAAACTAGGTCACAGAGGTCAAGGTCCGTGCGTA | 7.39 | 6.46 | 5.6 | 5.68 | 1.33 | 6.48 | 10.1 | 8.21 | 6.84 | 8.39 | 8.45 | 9.01 | 2.38 | 2.54 | 4.67 | 6.54 | 10 | 7.58 | 2.96 | 5.46
14 | ATACCAAGGTGATCGTGATGTCGTTGATACTAAC | 0.333 | 0.0372 | 0.013 | 0.116 | -0.0295 | 0.0573 | 0.279 | 0.281 | 0.217 | 0.0356 | 0.486 | 0.996 | 0.919 | 1.1 | 0.247 | -0.038 | 0.104 | 0.057 | 0.517 | 0.325
